Structures are written as SMILES. The campaign covered roughly 300,000 compounds. About 2,300 (0.77%) were called active. Shown is part of a subset that was picked to be rich in actives. A number with no mark means an inactive call.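 Rule for the calls: active = mean activation of at least 80% with every replicate also reaching 80%; inconclusive = mean reaches 80% but some replicate falls short; inactive = the rest.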

This test in a line: activators of MITF-driven TRPM1 promoter reporter, primary screen, cell-based, SK-MEL-5, luciferase, single point (AID 588334).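 Note: 0% = neutral control wells and 100% = parthenolide positive control wells.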 The note with it: SK-MEL-5 TRPM1-promoter luciferase, 24 h; at 12.5 µM; stronger effect = higher value; % of positive control, neutral wells = 0.
`O=C(COC(=O)c1cccs1)NCc1cccs1`: the activation is 3.86%.
On to `Cc1c(NC(=O)c2cc(-c3ccc(Br)cc3)on2)c(=O)n(-c2ccccc2)n1C`, for which the activation was 6.12%.
For the compound `Nc1c(C(=O)Nc2ccc3c(c2)OCCO3)nnn1Cc1ccccc1`, the activation was 81.1% (active).
Turning to `O=C(Nc1ccc(N2CCCC2=O)cc1)c1cncc(Br)c1`, the activation was 114% (active).
For the compound `FC(F)(F)c1ccc(-c2cccc3c2C2CC3CCN2Cc2ccccc2)cc1` (configuration not stated), the activation is -0.65%.
Consider `COC(=O)[C@@]1(C)[C@H]2C(=O)N(Cc3ccccc3)C(=O)[C@H]2[C@H]2CN=C(SCC3CC3)N21`, for which the activation was -1.12%.
Consider `Cn1c(-c2ccc(F)cc2)cc2onc(-c3ccccc3Cl)c2c1=O`, for which the activation was 76.3%.
For `COc1ccccc1OCc1ccc(C(=O)N2CCN(C)CC2)o1`, the activation is 1.8%.
For the compound `Cc1cc(NC(=O)c2ccc(F)cc2)ccc1NC(=O)c1ccco1`, the activation is 10.4%.
Turning to `CCCCNC1(C#N)CCN(Cc2ccccc2)CC1`, the activation is 0.419%.
The figure for `CCOC(=O)c1ccccc1NC(=O)CSc1nc2c(sc(=S)n2CC)c(=O)[nH]1` is 1.55%; for `CCCCN(C(=O)CSCc1ccc(C)cc1)c1c(N)n(Cc2ccccc2)c(=O)[nH]c1=O` it is 15.5%.
Consider `COC(=O)CSc1nc(C)c2ccc(OC)cc2n1`, for which the activation is 16.3%.
For `O=C(OCc1ccccc1F)c1ccc2c(c1)OCCO2`, the activation was 126% (active).
Consider `O=C(/C=C/c1ccc(Cl)cc1)Nc1ccc(S(=O)(=O)Nc2ncccn2)cc1`, for which the activation is -11.3%.
The figure for `CC(C)C[C@H]1CN([C@@H](CC(C)C)CN2CCC[C@@H]2CN2C(=O)C(=O)NC[C@@H]2Cc2ccccc2)C(=O)C(=O)N1CCc1ccccc1` is 2.67%; for `Cc1ccc(Cn2c(C)c3cnn(CC(=O)NCCN4CCOCC4)c(=O)c3c2C)cc1` it is -2.1%; for `CCC1([N+](=O)[O-])COC(c2ccc(C)cc2)OC1` (configuration not stated) it is 1.68%.
Regarding `O=C(O)c1ccc(S(=O)(=O)c2ccccc2)s1`, the activation was -11%.
Regarding `COc1ccc(CNc2nc(NCc3ccc(OC)cc3)c3ncn(C4CCCC4)c3n2)cc1`, the activation was -22%.
For the compound `Oc1ccc(-n2nnnc2SCc2c(F)cccc2Cl)cc1`, the activation is 0.316%.
The figure for `O=C1C[C@@H]2c3c(cccc3CN1Cc1ccccc1)C[C@@H](O)[C@H]2O` is 8.46%; for `O=C(NC1CCCCC1)c1ccc(-c2ccc(Cl)cc2)o1` it is 111% (active); for `O=C(Nc1nc(-c2cccnc2)cs1)c1ccccc1F` it is 72.7%.
As for `COc1ccccc1-c1nnc2n1N=C(c1ccc(OC(F)F)c(OCC3CC3)c1)CS2`, the activation is 3.16%.
The figure for `O=C1CC(c2ccccc2)C(=O)N2C(=O)CC(c3ccccc3)C(=O)N12` (configuration not stated) is 1.12%; for `O=C(NCCc1ccccc1)c1cccc(NC(=O)c2ccccc2)c1` it is 20.5%; for `COc1ccc(-c2noc(CCCC(=O)NC3CCCC3)n2)cc1OC` it is 4.98%.
`COc1ccc(Nc2ccc3ccccc3c2)cc1`: the activation was 101% (active).
For `Cc1nc2ccc(N)nc2nc1C`, the activation was -1.9%.
As for `CC(C)c1ccc(/C=C/C(=O)NCCCN2CCOCC2)cc1`, the activation was 4.51%.
Turning to `CCC(C)C1(C2CCCC2)NC(=O)NC1=O` (configuration not stated), the activation is -0.575%.
As for `O=C(CNC(=O)c1cc(S(=O)(=O)N2CCOCC2)ccc1N1CCCC1)Nc1ccc(F)c(F)c1`, the activation is -3.17%.
For the compound `CN(C)c1cc[n+](Cc2ccccc2)cc1`, the activation was -11.3%.
Take `C=CC(COCc1ccccc1)N(CC(=O)OC)S(=O)(=O)c1cc(Br)ccc1OC` (configuration not stated): the activation is -10.3%.
Under `c1cnc(Nc2nc(-c3ccc4ccccc4c3)cs2)nc1` stands 103% (active); under `O=C(NCc1ccccc1)c1cccc(NC(=O)C2CCCCC2)c1`, -5.07%; under `COc1cc(C2CC(=O)Oc3cc(OC)c(OC)c(OC)c32)cc(OC)c1OC` (configuration not stated), 1.92%.
Under `Cc1ccc(NC(=S)NCc2ccccc2Cl)c(C)c1` stands -11.2%.
On to `NS(=O)(=O)c1ccc(CCNC(=O)c2ccc(Cl)c(S(=O)(=O)N3CCCCCC3)c2)cc1`, for which the activation is -34.2%.
The figure for `CCNC(=O)N(CC)C[C@H]1N[C@@](CC)(C(=O)OC)[C@H]2C(=O)N(Cc3ccccc3)C(=O)[C@@H]12` is 0.033%; for `CCc1ccc(C(=O)COC(=O)c2ccco2)cc1` it is 99.6% (active); for `COc1ccc(CCNCc2c(-c3ccccc3)n(C)c3ccccc23)cc1` it is 2.46%.
Take `O=C(NCCC1=CCCCC1)c1ccc(-n2cncn2)cc1`: the activation is 83.6% (active).
As for `COc1cc(C(=O)OCC(=O)NC23CC4CC(CC(C4)C2)C3)cc(OC)c1OC`, the activation is -3.15%.
Turning to `C=CCNc1cnn(-c2ccc(C)cc2)c(=O)c1Cl`, the activation was 108% (active).
The figure for `O=C1CC(c2ccccc2)=NN1c1ccc([N+](=O)[O-])cc1` is 29.1%; for `CC(=O)c1sc(NC(=O)CCCOc2ccccc2C)nc1C` it is -1.04%; for `Cc1cc2c(cc1C)NC1(C[C@H]3CCC(=O)N4CC[C@@H](C1)[C@@H]34)C(=NC(C)(C)CC(C)(C)C)N2` (some centres not stated) it is -10%.
Turning to `CC(C)(C)c1ccc(/C=C/C(=O)Nc2ncccn2)cc1`, the activation is 118% (active).
With `CCCN1CCN(C(=O)Cn2ncc3ccccc32)CC1`, the activation is -0.935%.
Take `CC(=O)Nc1ccc(-c2csc(NC=C3C(=O)OC(C)(C)OC3=O)n2)cc1`: the activation was 8.13%.
Under `CC(C=Cc1ccccc1)=NNS(=O)(=O)c1ccc([N+](=O)[O-])cc1` stands -13.6%.
Under `CC(=O)NS(=O)(=O)c1ccc(NC(=O)C2C3C=CC(C3)C2C(=O)O)cc1` (configuration not stated) stands -12.7%; under `CCOC(=O)C1CCCN(C(=O)C2CCN(S(=O)(=O)c3ccc(Cl)c(C(F)(F)F)c3)CC2)C1` (configuration not stated), -3.48%.
Take `S=C(Nc1ccccc1)Nc1ccc2ccccc2c1`: the activation is 1.98%.
Turning to `CN1CCN(C(=O)c2ccc(-c3ccc(Br)cc3)o2)CC1`, the activation was 123% (active).
Under `CC(=O)c1ccc(NC(=O)CSc2nc3ccccc3c(=O)n2CCCN2CCOCC2)cc1` stands 14.6%; under `C[C@]12c3[nH]c4ccc(Cl)cc4c3CCN1C(=O)[C@@H](CC(=O)NCCCn1ccnc1)C[C@@H]2C(=O)N1CCOCC1`, 13.5%; under `Nc1ccc(-c2nnc(-c3ccccc3)o2)cc1`, 27.8%.
Turning to `COc1ccc2c(c1)CCc1c(C(=O)N3CCc4ccccc4C3)noc1-2`, the activation is 18.4%.
Turning to `COc1ccc(-c2nnc3ccc(SCc4ccccc4)nn23)cc1`, the activation is -5.03%.
Consider `CC1CCc2c(sc3nc4n(c(=O)c23)CCS4)C1` (configuration not stated), for which the activation is 73.6%.
In the case of `Cc1nn2cc(-c3ccc(Cl)cc3)cnc2c1Br`, the activation was 132% (active).
With `CSc1ccccc1OCc1cc(C(=O)N2C[C@H]3CC[C@H]2C3)no1`, the activation is 91.7% (active).
For the compound `COc1cc(/C=C/CNC[C@H]2O[C@@H](n3cnc(C(N)=O)n3)[C@H](O)[C@@H]2O)ccc1O`, the activation was -8.98%.
For the compound `COC(=O)c1cc(NC(=O)C2C3C=CC(C3)C2C(=O)O)cc(C(=O)OC)c1` (configuration not stated), the activation was 14.6%.
Take `CN(c1ccccc1)S(=O)(=O)c1cc(C(=O)N2CCN(c3ncccn3)CC2)ccc1Cl`: the activation is -2.71%.
On to `O=C(COC(=O)c1ccco1)NCc1ccc(Cl)cc1`, for which the activation is -14.2%.
Take `Cn1c(SCc2c(F)cccc2Cl)nnc1-c1cnccn1`: the activation is 90.4% (active).
For `COc1cccc(CNC(=O)CCCC(=O)Nc2cccc([N+](=O)[O-])c2)c1`, the activation is -21%.
As to `CCCc1nc(SCC(=O)Nc2ccc(S(=O)(=O)N(C)C)cc2)c2ccccc2n1`, the activation was -0.188%.

Source of the values: PubChem BioAssay AID588334 (Broad Institute, 2011).
